Where “and” joins values, the source holds several entries; their conditions need not be identical. Equal values may be shown once. A number with no mark means an inactive call. Records with an inconclusive call do not appear. Calls of active or inactive are those of the source. Unless noted, calls come from the whole dose curve; as a rule, active = well fitted curve in the direction sought with a large enough effect in the repeat runs; inconclusive = weak or mixed curves; inactive = no such curve, though single readings can be large; an effect the other way counts as inactive or inconclusive.

A short description of test [1]: qHTS assay to test for compound auto fluorescence at 535 nm (green) in HEK293 cells (AID 720680). Note: potency is the fitted concentration of half-maximal effect. A general note: qHTS replaces the single test concentration by a dilution series.
Test [2] in a line: qHTS assay to test for compound auto fluorescence at 460 nm (blue) in HEK293 cell free culture (AID 720681). Put shortly: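 Blue fluorescence (Ex 405/Em 460 nm, triamterene-equivalent) was read immediately after pin transfer of compound or DMSO into medium (DMEM, 10% FBS) without cells.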
A short description of test [3]: qHTS assay to test for compound auto fluorescence at 535 nm (green) in HEK293 cell free culture (AID 720682). Note: potency is the fitted concentration of half-maximal effect. The method, boiled down:
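Measurement is a direct plate read of green fluorescence (485 nm in, 535 nm out) after compound addition to serum-supplemented DMEM lacking cells, with fluorescein used to express intensities.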

A short description of test [4]: qHTS assay to test for compound auto fluorescence at 590 nm (red) in HEK293 cell free culture (AID 720683). Note: potency is the fitted concentration of half-maximal effect. Put shortly:
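Red-channel autofluorescence of compounds in culture medium (DMEM, 10% FBS), no cells, measured at 540/590 nm. Rose Bengal sodium is the reference fluorophore for equivalence.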

A short description of test [5]: qHTS assay to test for compound auto fluorescence at 590 nm (red) in HepG2 cell free culture (AID 720684). Note: potency is the fitted concentration of half-maximal effect. Put shortly: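 Cell-free; medium MEM + 10% FBS; compound or DMSO added by pintool; read Ex 540/Em 590 nm; Rose Bengal sodium as red reference fluorophore.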
The nature of test [6]: qHTS assay to test for compound auto fluorescence at 460 nm (blue) in HepG2 cell free culture (AID 720685). The method, boiled down:
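Cell-free plates of MEM plus 10% FBS received 23 nL compound or DMSO vehicle; blue-channel (405/460 nm) intensity scored against triamterene as reference fluorophore.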

Test [7] can be described thus: qHTS assay to test for compound auto fluorescence at 535 nm (green) in HepG2 cell free culture (AID 720686). Note: potency is the fitted concentration of half-maximal effect.
A short description of test [8]: qHTS assay to test for compound auto fluorescence at 460 nm (blue) in HepG2 cells (AID 720687). Put shortly: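 Blue-channel autofluorescence (Ex/Em 405/460 nm, triamterene-equivalent) was measured after 1 hr compound exposure at 37 C, 5% CO2. Cells were HepG2, plated overnight at 37 C in MEM plus 10% FBS.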
The target in test [9] is Glucocorticoid receptor (Homo sapiens) (UniProt P04150). Briefly: qHTS assay to identify small molecule antagonists of the glucocorticoid receptor (GR) signaling pathway (AID 720692; active = well fitted inhibition curve with a large enough effect in the signal ratio in the repeat runs, not every such curve was filed as active; the % refers to the signal ratio; note: potency is the fitted concentration of half-maximal effect). The method, boiled down: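 Read-out: beta-lactamase FRET substrate fluorescence, 2 h at room temperature, in HeLa cells stably carrying a GRE-driven bla reporter. Compounds were co-incubated with 5 nM dexamethasone agonist (final) for 18 h at 37 C.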
Sequence of Glucocorticoid receptor (Homo sapiens) (P04150 whole entry, looked up): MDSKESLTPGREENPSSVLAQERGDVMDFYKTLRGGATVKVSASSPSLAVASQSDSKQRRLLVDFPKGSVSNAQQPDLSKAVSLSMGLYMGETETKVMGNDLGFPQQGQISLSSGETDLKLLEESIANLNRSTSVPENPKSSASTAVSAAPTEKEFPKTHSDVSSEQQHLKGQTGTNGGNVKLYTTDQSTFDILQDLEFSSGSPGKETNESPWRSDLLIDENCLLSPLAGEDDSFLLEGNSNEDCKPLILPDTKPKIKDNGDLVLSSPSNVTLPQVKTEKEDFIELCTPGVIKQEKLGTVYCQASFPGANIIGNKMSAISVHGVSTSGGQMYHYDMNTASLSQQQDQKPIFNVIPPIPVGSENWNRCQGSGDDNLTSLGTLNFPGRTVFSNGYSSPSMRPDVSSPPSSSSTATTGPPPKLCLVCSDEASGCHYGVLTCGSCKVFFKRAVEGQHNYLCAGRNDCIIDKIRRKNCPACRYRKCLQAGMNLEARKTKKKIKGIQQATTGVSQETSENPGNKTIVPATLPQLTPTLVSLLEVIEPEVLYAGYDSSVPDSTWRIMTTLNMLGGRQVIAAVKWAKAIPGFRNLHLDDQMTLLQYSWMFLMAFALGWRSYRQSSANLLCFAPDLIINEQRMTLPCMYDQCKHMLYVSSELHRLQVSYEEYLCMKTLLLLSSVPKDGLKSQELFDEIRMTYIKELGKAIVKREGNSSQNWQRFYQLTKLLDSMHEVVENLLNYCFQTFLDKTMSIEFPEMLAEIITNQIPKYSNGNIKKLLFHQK

Test [10] is described as follows: qHTS assay to identify small molecule antagonists of the glucocorticoid receptor (GR) signaling pathway - cell viability counter screen (AID 720693). Note: nearly all actives have a fitted effect of over 55% in size. Note: potency is the fitted concentration of half-maximal effect.
A short description of test [11]: qHTS assay for identifying genotoxic compounds that show differential cytotoxicity against isogenic chicken DT40 cell lines with known DNA damage response pathways - Rev3 mutant cell line (AID 743014). Note: nearly all actives have a fitted effect of over 55% in size. Note: potency is the fitted concentration of half-maximal effect.
A short description of test [12]: qHTS assay for identifying genotoxic compounds that show differential cytotoxicity against isogenic chicken DT40 cell lines with known DNA damage response pathways - Rad54/Ku70 mutant cell line (AID 743015). Note: nearly all actives have a fitted effect of over 60% in size. Note: potency is the fitted concentration of half-maximal effect.
Test [13] is described as follows: qHTS assay for identifying genotoxic compounds that show differential cytotoxicity against isogenic chicken DT40 cell lines with known DNA damage response pathways - wild type cell line (AID 743012). Note: nearly all actives have a fitted effect of over 60% in size. Note: potency is the fitted concentration of half-maximal effect. Put shortly:
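CellTiter-Glo luminescence readout of viability in wild type DT40 cells after 40 h compound exposure at 37 C/5% CO2; 300 cells/well; reagent incubated 30 min at room temperature before reading.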

A short description of test [14]: qHTS assay to identify small molecule antagonists of the androgen receptor (AR) signaling pathway - cell viability counter screen (AID 743033; note: nearly all actives have a fitted effect of over 45% in size; note: potency is the fitted concentration of half-maximal effect).
Test [15] in a line: qHTS assay to identify small molecule antagonists of the androgen receptor (AR) signaling pathway using the MDA cell line - cell viability counter screen (AID 743041; note: nearly all actives have a fitted effect of over 45% in size; note: potency is the fitted concentration of half-maximal effect). Put shortly: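 Viability read by CellTiter-Fluor fluorescence in the same wells as the antagonist screen, added after 15.5 h of a 16 h, 37C exposure. Human breast carcinoma MDA-kb2 AR-luc cells, compounds co-dosed with agonist R1881.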

For test [16], the target named is Glucocorticoid receptor (Homo sapiens) (UniProt P04150). Nature of the test: qHTS assay to identify small molecule agonists of the glucocorticoid receptor (GR) signaling pathway (AID 720691; active = well fitted activation curve with a large enough effect in the signal ratio in the repeat runs, not every such curve was filed as active; the % refers to the signal ratio). The following applies: GR-bla HeLa, beta-lactamase reporter ratio, 18 h; activation: at 62.4 µM (top of the series). The method, boiled down: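 HeLa GR-bla reporter line; cells pre-incubated 4 h, compound in DMSO 18 h at 37 C; LiveBLAzer B/G FRET substrate 2 h RT; fluorescence intensity read-out.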

In test [17] the target is Androgen receptor (Homo sapiens) (UniProt P10275). Briefly: qHTS assay to identify small molecule antagonists of the androgen receptor (AR) signaling pathway using the MDA cell line (AID 743042; note: nearly all actives have a fitted effect of over 55% in size; note: potency is the fitted concentration of half-maximal effect). The method, boiled down: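 Antagonist mode: compounds plus R1881 agonist added to MDA-kb2 AR-luc cells, incubated 16 h at 37C. Luciferase reporter luminescence quantified, with multiplexed CellTiter-Fluor readout for cell viability.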
Sequence of Androgen receptor (Homo sapiens) (P10275 whole entry, looked up): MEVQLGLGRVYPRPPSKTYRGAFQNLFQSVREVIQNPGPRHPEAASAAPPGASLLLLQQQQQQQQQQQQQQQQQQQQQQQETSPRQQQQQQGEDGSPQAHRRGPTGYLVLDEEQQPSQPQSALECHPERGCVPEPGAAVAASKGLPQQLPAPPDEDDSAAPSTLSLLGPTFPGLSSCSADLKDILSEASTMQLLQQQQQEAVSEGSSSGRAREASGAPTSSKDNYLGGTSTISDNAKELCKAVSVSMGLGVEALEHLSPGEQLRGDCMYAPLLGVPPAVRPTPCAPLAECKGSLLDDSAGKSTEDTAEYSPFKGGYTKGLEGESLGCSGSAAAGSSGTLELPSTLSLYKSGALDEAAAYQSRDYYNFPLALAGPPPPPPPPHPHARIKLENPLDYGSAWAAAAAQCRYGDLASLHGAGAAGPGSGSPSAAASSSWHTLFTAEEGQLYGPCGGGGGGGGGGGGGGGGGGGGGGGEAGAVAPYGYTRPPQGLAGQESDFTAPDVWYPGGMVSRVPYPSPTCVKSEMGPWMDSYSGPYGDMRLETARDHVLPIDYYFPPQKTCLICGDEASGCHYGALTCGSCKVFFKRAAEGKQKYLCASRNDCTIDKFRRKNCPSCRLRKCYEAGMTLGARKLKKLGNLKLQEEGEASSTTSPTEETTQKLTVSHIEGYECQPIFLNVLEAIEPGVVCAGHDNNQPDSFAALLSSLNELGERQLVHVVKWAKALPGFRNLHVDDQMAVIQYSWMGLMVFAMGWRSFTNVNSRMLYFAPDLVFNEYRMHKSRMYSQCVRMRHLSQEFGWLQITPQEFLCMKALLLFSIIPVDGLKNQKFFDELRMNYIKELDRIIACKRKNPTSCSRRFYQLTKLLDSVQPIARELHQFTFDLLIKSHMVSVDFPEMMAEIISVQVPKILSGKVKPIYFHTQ

Test [18] shares this target. Briefly: qHTS assay to identify small molecule antagonists of the androgen receptor (AR) signaling pathway (AID 743035; active = well fitted inhibition curve with a large enough effect in the signal ratio in the repeat runs, not every such curve was filed as active; the % refers to the signal ratio; note: potency is the fitted concentration of half-maximal effect). Put shortly:
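AR-bla HEK293 reporter cells; 4 h settle at 37C/5% CO2; compound + R1881 agonist, 16 h at 37C; LiveBLAzer B/G FRET substrate 2 h RT; fluorescence intensity read. qHTS format.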

The target is the same in test [19]. Briefly: qHTS assay to identify small molecule agonists of the androgen receptor (AR) signaling pathway (AID 743036; active = well fitted activation curve with a large enough effect in the signal ratio in the repeat runs, with a control signal flat, not every such curve was filed as active; the % refers to the signal ratio). The method, boiled down: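 Beta-lactamase under UAS control, stably integrated in HEK293 GripTite cells, reports receptor activation. After 16 h compound treatment, cells received FRET substrate for 2 h at room temperature before fluorescence reading.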

The target is the same in test [20]. Nature of the test: qHTS assay to identify small molecule agonists of the androgen receptor (AR) signaling pathway using the MDA cell line (AID 743040; note: nearly all actives have a fitted effect of over 20% in size). Put shortly: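 Luciferase agonist assay: 16 h compound exposure at 37C without CO2 in MDA-kb2 AR-luc cells, whose MMTV promoter responds to both AR and GR. Luminescence measured after 30 min room-temperature incubation with ONE-Glo.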
Tags give direction and shape of the fitted curve or compound fluorescence and quenching.

For the molecule `CCc1ccc(O)c(C(C)(C)C)c1`, the Potency entry in [1], in test [2], in test [3], in [4], in test [5] and in [6] was “inactive” each time. The Potency result in [7], in test [8], in test [9] and in test [10] was “inactive” in each case. In addition, the Potency in test [11] and in test [12] was 30.6 µM (active) in each case.

In the case of `CCCCCCCC/C=C\CCCCCCCC(=O)OCCOC(=O)CCCCCCC/C=C\CCCCCCCC`, the Potency result in [1], in test [2], in test [3], in [4], in test [5] and in test [6] was “inactive” each time. Besides, the Potency entry in test [7], in test [8], in [10], in [13], in [11] and in test [12] was “inactive” in each case. Besides, the Potency result in [14] and in test [15] was “inactive” in each case.

In the case of `O=C(NO)c1ccccc1`, the Potency entry in test [1], in test [2], in test [3], in test [4], in test [5] and in test [6] was “inactive” throughout. Further, the Potency result in test [7], in test [8], in test [16], in [15] and in test [17] was “inactive” each time. Further, the Potency in test [11] was 44.9 µM (active); in [12] it was 50.4 µM (active).

On to `CC(=O)OC(OC(C)=O)c1ccc([N+](=O)[O-])o1`, for which the Potency entry in [1], in [2], in [3], in [4], in [5] and in test [6] was “inactive” throughout. In addition, the Potency entry in test [7] and in test [8] was “inactive” throughout. The Potency in test [9] is 55.9 µM (active); in test [13] it was 19.7 µM (active); in [11] it was 5.54 µM (active); in test [12] it was 15.6 µM (active); in test [14], 22.3 µM (active).

With `CSc1ccc2c(c1)N(CCC1CCCCN1C)c1ccccc1S2` (stereo unspecified), the Potency result in [1], in test [2], in [3], in test [4], in test [5] and in test [6] was “inactive” each time. Moreover, the Potency result in [7], in test [8] and in test [15] was “inactive” each time. Besides, the Potency was 54.7 µM (active) in test [10]; 6.68 µM (active) and 17.2 µM (active) in [11]; 9.44 µM (active) and 19.3 µM (active) in test [12]; 23.9 µM (active) and 21.8 µM (active) in test [14].

For `CC(C)(c1cc(Br)c(OCCO)c(Br)c1)c1cc(Br)c(OCCO)c(Br)c1`, the Potency result in [1], in [2], in [3], in test [4], in test [5] and in test [6] was “inactive” throughout. In addition, the Potency result in test [7], in test [8] and in test [20] was “inactive” in each case. Further, the Potency in test [10] was 38 µM (active); in test [13], 7.52 µM (active); in test [11], 13.4 µM (active); in test [12] it was 16.8 µM (active); in [18], 17 µM (active); in [17], 42.3 µM (active). Besides, the call in [19] was inactive.

As for `CCN=c1cc2oc3cc(NCC)c(C)cc3c(-c3ccccc3C(=O)OCC)c-2cc1C`, the Potency in test [1] was 39.8 µM [fluorescent] (active); in test [3] it was 39.8 µM [fluorescent] (active); in [4], 3.16 µM [fluorescent] (active) and 4.47 µM [fluorescent] (active); in test [5], 2.82 µM [fluorescent] (active) and 3.55 µM [fluorescent] (active); in [7] it was 39.8 µM [fluorescent] (active); in [10] it was 21.8 µM (active) and 21.9 µM (active). Also, the Potency in test [11] was 384 nM (active) and 137 nM (active); in test [12], 305 nM (active) and 109 nM (active); in test [14], 689 nM (active) and 1.23 µM (active); in [18], 0.154 µM (active); in [15], 683 nM (active) and 386 nM (active); in test [17], 108 nM (active) and 96.9 nM (active). In addition, the Potency result in [2], in [6] and in [8] was “inactive” throughout.

The values above are taken from PubChem BioAssay (Tox21).
